Five compounds from PubChem BioAssay can be followed below.

The nature of experiment [1]: small molecules captured by biotinylated probe aFSTL3 – biochemical, small-molecule microarray, fluorescence 635/667, stem cell growth factor project, primary screen (AID 1064).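 Further: measures binding of the biotinylated anti-FSTL3 antibody to printed compounds.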 To be noted: higher = more signal.
Experiment [2] in a line: binders from COS7 lysate, DM2A8 probe, primary screen, torsin A project, cell lysate, small-molecule microarray, fluorescence 635/667 (AID 1065). To be noted: higher = more signal, COS7 lysate expressing mutant human TOR1A.
Experiment [3] can be described thus: small molecules captured by biotinylated probe aFGF2 – biochemical, small-molecule microarray, fluorescence 635/667, stem cell growth factor project, primary screen (AID 1067).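 Further: measures binding of biotinylated aFGF2 protein to printed compounds on slides; z-score merges feature fluorescence and signal-to-noise across triplicate slides.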 To be noted: higher = more signal.
Experiment [4] can be described thus: small molecules captured by biotinylated probe aFGF10 – biochemical, small-molecule microarray, fluorescence 635/667, stem cell growth factor project, primary screen (AID 1071).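 Further: score merges 667 nm spot intensity and signal to noise from triplicate slides.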 Particulars: higher = more signal.
In experiment [5] the target is Neurogenic locus notch homolog protein 2 (Homo sapiens) (UniProt Q04721). In words: small molecules binding Notch2 protein – biochemical, small-molecule microarray, 635 nm fluorescence, stem cell growth factors, primary screen (AID 1073). Particulars: higher = more signal.
Neurogenic locus notch homolog protein 2 (Homo sapiens), sequence (Q04721 whole entry, looked up, canonical isoform): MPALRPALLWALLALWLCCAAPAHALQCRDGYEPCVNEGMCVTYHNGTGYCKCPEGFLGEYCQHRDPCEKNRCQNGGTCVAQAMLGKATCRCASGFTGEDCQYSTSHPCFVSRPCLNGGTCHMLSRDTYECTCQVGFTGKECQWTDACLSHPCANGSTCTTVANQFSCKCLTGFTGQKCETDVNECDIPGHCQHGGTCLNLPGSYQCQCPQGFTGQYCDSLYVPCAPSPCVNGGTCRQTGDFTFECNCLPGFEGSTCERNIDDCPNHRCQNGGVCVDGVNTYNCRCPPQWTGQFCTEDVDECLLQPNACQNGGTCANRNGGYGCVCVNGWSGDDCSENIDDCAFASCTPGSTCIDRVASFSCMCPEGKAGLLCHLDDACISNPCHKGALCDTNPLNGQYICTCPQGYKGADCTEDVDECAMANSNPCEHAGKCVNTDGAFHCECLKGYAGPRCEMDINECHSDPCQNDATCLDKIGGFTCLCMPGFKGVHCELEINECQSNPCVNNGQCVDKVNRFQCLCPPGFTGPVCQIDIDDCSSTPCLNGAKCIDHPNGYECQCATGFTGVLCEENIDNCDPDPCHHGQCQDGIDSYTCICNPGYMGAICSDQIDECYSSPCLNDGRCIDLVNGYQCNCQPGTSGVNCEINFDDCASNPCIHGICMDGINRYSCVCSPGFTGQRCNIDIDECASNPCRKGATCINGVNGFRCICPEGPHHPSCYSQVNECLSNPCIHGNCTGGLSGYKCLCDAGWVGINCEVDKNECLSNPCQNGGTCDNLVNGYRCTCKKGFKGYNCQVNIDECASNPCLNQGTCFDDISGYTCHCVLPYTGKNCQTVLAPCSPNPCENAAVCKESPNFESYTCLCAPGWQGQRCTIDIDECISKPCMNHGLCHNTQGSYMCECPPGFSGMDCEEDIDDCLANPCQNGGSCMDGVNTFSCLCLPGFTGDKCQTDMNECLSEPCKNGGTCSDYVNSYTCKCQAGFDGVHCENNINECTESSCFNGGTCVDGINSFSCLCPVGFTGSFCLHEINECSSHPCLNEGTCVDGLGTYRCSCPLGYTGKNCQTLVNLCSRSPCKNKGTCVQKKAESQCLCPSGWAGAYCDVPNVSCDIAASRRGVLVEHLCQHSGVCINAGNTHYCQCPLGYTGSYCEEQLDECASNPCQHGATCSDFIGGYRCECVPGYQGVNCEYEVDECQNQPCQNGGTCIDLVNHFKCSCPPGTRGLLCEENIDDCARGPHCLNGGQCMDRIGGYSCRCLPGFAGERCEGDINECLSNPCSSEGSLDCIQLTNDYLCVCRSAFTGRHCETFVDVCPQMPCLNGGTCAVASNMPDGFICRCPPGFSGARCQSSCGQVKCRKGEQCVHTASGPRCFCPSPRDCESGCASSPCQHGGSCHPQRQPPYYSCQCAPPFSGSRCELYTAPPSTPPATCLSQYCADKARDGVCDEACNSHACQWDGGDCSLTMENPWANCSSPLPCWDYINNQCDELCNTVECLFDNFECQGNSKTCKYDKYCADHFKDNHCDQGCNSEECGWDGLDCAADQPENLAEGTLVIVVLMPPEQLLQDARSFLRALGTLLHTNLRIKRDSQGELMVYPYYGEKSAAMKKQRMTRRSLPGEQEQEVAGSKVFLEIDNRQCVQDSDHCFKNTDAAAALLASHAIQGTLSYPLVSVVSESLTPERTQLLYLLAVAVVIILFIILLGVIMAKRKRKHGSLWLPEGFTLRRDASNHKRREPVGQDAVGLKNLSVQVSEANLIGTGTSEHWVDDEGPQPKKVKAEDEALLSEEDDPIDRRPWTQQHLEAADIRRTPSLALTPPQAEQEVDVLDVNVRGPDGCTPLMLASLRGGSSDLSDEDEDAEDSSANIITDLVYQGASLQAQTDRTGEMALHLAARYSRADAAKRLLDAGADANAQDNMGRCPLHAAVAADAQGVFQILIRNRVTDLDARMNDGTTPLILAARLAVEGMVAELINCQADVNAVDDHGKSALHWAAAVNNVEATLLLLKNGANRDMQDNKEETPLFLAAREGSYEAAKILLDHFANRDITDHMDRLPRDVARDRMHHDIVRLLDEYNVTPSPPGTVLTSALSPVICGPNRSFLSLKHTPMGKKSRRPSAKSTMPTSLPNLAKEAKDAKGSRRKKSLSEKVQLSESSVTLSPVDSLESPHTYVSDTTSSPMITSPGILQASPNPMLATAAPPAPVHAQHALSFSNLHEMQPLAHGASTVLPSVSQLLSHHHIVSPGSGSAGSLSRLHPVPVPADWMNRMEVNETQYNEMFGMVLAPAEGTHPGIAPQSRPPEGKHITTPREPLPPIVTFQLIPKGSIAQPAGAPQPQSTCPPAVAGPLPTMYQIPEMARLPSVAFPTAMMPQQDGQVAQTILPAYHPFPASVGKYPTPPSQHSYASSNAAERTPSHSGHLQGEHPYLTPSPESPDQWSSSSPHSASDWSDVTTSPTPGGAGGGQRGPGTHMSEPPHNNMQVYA
Experiment [6] concerns the target Pro-neuregulin-1, membrane-bound isoform (Homo sapiens) (UniProt Q02297). Nature of the experiment: small molecules binding neuregulin-1 protein – biochemical, small-molecule microarray, fluorescence 635/667, psychiatric disease protein project, primary screen (AID 1075).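 Further: score combines 667 nm spot fluorescence with signal to noise.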 To be noted: NRG1 binding, 635 nm fluorescence, higher = more signal.
Experiment [7] has as its system Neuregulin-1 EGF-like domain. In words: small molecules binding NRG1 EGF domain – biochemical, small-molecule microarray, 635 nm fluorescence, primary screen (AID 1081).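 Further: binding of the protein to compounds printed on small-molecule microarray slides.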 Particulars: higher = more signal.
A short description of experiment [8]: FRG1 expression reporter modulators in myotubes – cell-based, C2C12 myotubes, firefly/Renilla luciferase, luminescence, FRG1 inhibition for FSHD, primary screen (AID 1084). To be noted: FRG1 promoter luciferase, higher = more signal, called active from +8 up or from −8 down.
The nature of experiment [9]: small molecules captured by biotinylated probe aFST – biochemical, small-molecule microarray, fluorescence 635/667, stem cell growth factor project, primary screen (AID 1086).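 Further: score merges 667 nm fluorescence with signal-to-noise of each printed compound spot.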 To be noted: higher = more signal.
The nature of experiment [10]: binders of probe aHhip on microarray, primary screen, stem cell growth factor project, biochemical, small-molecule microarray, fluorescence 635/667 (AID 1087).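 Further: score merges spot fluorescence at 667nm with spot signal to noise ratio.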 To be noted: higher = more signal.
The subject of experiment [11] is PRMT1 (protein arginine N-methyltransferase 1). Nature of the experiment: small molecules binding arginine methyltransferase PRMT1 – biochemical, small-molecule microarray, 635 nm fluorescence, primary screen (AID 1088).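 Further: binding of Prmt1 protein to compounds spotted on small-molecule microarray slides.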 Particulars: higher = more signal.
A short description of experiment [12]: growth effects on S. cerevisiae YJM789 – YJM789 clinical isolate, OD600, 24 h, basal, primary screen (AID 1089).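 Further: growth of clinical yeast isolate S. cerevisiae YJM 789 seeded 1000 cells per well; test concentration not given here.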 Particulars: higher = more signal, called active from +8 up or from −8 down.
The nature of experiment [13]: S. pombe growth modifiers, basal conditions – strain 972, OD600, 24 h, no modulator, primary screen (AID 1090).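 Further: basal condition with compound alone and no growth modifier present; test concentration not given here.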 Particulars: S. pombe 972 growth, higher = more signal, called active from +8 up or from −8 down.
Experiment [14] is described as follows: budding yeast growth modifiers under rapamycin – strain BY4716, OD600, 96 h, primary screen (AID 1091). Further: test concentration not given here. To be noted: S. cerevisiae BY4716 + rapamycin, higher = more signal, called active from +8 up or from −8 down.
The target of experiment [15] is Torsin-1A-interacting protein 2 (Homo sapiens) (UniProt Q8NFQ8). Nature of the experiment: small molecules binding lysate-expressed LULL1 – cell lysate, human LULL1 lysate, 635/667 nm fluorescence, primary screen (AID 1092).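 Further: probe is lysate of COS7 cells overexpressing human LULL1; score merges per-feature 667 nm fluorescence with signal-to-noise.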 To be noted: small-molecule microarray, hLULL1 lysate binding, 635 nm fluorescence; higher = more signal.
Torsin-1A-interacting protein 2 (Homo sapiens), sequence (Q8NFQ8 whole entry, looked up): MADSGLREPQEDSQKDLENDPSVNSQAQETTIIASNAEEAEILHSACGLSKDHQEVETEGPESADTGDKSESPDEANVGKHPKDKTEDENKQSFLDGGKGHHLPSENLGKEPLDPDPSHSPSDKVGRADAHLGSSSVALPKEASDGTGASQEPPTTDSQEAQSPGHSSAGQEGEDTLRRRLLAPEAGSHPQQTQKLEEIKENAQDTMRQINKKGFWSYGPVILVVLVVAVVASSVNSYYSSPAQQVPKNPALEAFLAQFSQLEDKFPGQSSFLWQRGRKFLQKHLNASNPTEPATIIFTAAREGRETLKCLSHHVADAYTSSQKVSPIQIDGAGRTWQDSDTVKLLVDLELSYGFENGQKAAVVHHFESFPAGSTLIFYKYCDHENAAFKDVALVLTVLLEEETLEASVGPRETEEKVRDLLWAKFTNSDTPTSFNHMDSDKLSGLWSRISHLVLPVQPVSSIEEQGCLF
Experiment [16] is described as follows: optical density change of DRC41 E. coli – strain DRC41, OD650, 24 h, E. coli filamentation project, primary screen (AID 1093).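 Further: MC1000 strain lacking acrAB efflux and sulA so SOS filamentation is blocked; test concentration not given here.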 Particulars: E. coli DRC41 growth, higher = more signal, called active from +8 up or from −8 down.
Experiment [17] is described as follows: probe aLefty2 binding to arrayed compounds – biochemical, biotinylated probe, 635/667 nm fluorescence, primary screen (AID 1094).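 Further: score merges spot fluorescence near 667 nm with spot signal-to-noise ratio.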 To be noted: small-molecule microarray, higher = more signal.
Experiment [18] concerns Noggin (protein binding on small-molecule microarray). Nature of the experiment: small molecules binding Noggin protein – biochemical, 635/667 nm fluorescence, primary screen (AID 1095).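 Further: score merges 667 nm feature fluorescence with signal to noise over triplicate slides.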 Particulars: 635 nm fluorescence, higher = more signal.
Experiment [19] addresses Neurogenic locus notch homolog protein 3 (Homo sapiens) (UniProt Q9UM47). In words: small molecules binding NOTCH3 protein – biochemical, 635/667 nm fluorescence, primary screen (AID 1096). To be noted: small-molecule microarray, 635 nm fluorescence, higher = more signal.
Experiment [20] can be described thus: probe aEGFR binding to arrayed compounds – biochemical, biotinylated probe, 635/667 nm fluorescence, primary screen (AID 1097).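 Further: probe is a biotinylated anti-EGFR antibody binding compounds printed on slides; score combines fluorescence near 667 nm and signal to noise of each spot.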 Particulars: small-molecule microarray, higher = more signal.

Activity calls are given as the source filed them.

Pro-neuregulin-1, membrane-bound isoform (Homo sapiens), sequence (Q02297 whole entry, looked up, the tested form may be a part, canonical isoform): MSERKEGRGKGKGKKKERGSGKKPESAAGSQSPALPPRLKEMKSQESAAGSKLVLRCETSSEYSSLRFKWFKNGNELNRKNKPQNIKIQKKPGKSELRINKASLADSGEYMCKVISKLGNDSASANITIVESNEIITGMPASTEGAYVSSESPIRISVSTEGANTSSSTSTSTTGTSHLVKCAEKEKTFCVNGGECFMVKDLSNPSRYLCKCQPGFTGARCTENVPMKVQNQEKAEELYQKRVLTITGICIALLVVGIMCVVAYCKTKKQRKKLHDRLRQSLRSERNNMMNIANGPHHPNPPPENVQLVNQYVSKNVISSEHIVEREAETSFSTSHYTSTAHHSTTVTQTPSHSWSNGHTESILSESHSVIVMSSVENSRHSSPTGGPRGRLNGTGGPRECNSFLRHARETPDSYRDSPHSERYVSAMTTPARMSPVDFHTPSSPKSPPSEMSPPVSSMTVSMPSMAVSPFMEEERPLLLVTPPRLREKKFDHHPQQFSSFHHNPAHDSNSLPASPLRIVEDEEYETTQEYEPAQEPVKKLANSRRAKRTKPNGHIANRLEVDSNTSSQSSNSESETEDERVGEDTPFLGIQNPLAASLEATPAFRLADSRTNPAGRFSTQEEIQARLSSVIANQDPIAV

With `CCCC[C@@H]1C[C@H]1[C@@H](NC(=O)c1ccccc1)c1ccc(C(=O)OC)cc1`, the composite z-score in experiment [1] is 1.37; in experiment [2] it was -0.0965; in experiment [3] it was -0.0273; in experiment [4] it was -0.282; in experiment [5], -0.547; in [6], -0.273. In addition, the composite z-score in [7] is -0.544; in [9] it was -0.303; in experiment [10], 0.35; in experiment [11], -0.406; in [15] it was 0.0062; in experiment [17] it was 0.285. Besides, the results for the composite z-score in experiment [18], in experiment [19] and in experiment [20] were 0.894, -0.544 and -0.224, respectively. The z-score in experiment [8] was 0.191 (inactive); in [12], -1.24 (inactive); in experiment [13] it was -11.2 (active); in [14], -2.61 (inactive); in experiment [16], -1.13 (inactive).
On to `COC(=O)[C@]1(CCC(=O)OC(C)(C)C)N=C(c2ccc(OCCCO)cc2)O[C@@H]1c1ccccc1CN=[N+]=[N-]`, for which the composite z-score in experiment [1] is 0.995; in [2], -0.0569; in experiment [3] it was -0.0073; in experiment [4] it was 0.0301; in experiment [5] it was 0.53; in experiment [6] it was 0.971. The composite z-score in [7] was 1.14; in experiment [9], 0.773; in [10], -0.169; in experiment [11], 1.52; in experiment [15], 2.07; in experiment [17] it was 0.271. In addition, the composite z-score in [18] is -0.146; in experiment [19] it was 0.51; in experiment [20], 0.124. The z-score in experiment [8] was -3.06 (inactive); in experiment [12] it was 0.339 (inactive); in [13], 0.419 (inactive); in experiment [14], 15.2 (active); in experiment [16], -0.511 (inactive).
Consider `C=CCN1C(=O)[C@]2(O[C@H](CCn3cc([C@H](O)c4ccccc4)nn3)[C@@H]([Si](C)(C)c3ccc(OC)cc3)[C@@H]2C)c2ccccc21`, for which the composite z-score in experiment [1] is 0.202; in experiment [2], -0.602; in experiment [3] it was -0.0894; in experiment [4], -0.264; in [5], -0.439; in experiment [6] it was 0.093. The composite z-score was -0.0113 in [7]; -0.366 in experiment [9]; -0.264 in experiment [10]; 0.267 in experiment [11]; 0.41 in experiment [15]; -0.113 in [17]. Moreover, the composite z-score was -0.308 in experiment [18], 0.183 in experiment [19] and -0.145 in experiment [20]. Also, the z-score in experiment [8] was -0.356 (inactive); in [12], -1.25 (inactive); in [13], 0.0123 (inactive); in [14], -0.198 (inactive); in experiment [16], -0.68 (inactive).
On to `CCCC[C@@H]1C[C@H]1[C@@H](NC(=O)c1ccco1)c1ccccc1C(F)(F)F`, for which the composite z-score in experiment [1] is 2.82; in [2] it was -0.108; in experiment [3], 0.806; in experiment [4] it was 0.0033; in experiment [5], 0.967; in experiment [6], 0.382. For the same compound, the composite z-score is -0.226 in experiment [7]; 2.87 in [9]; 3.61 in [10]; -0.191 in experiment [11]; 1.53 in [15]; 1.36 in experiment [17]. For the same compound, the composite z-score in [18] is -0.339; in [19], 0.453; in [20], 0.856. The z-score in [8] is 0.792 (inactive); in experiment [12], 0.493 (inactive); in [13], 1.13 (inactive); in experiment [14] it was -0.0491 (inactive); in experiment [16], -0.763 (inactive).
As to `CN(C)CCCC[C@@H]1NC(=O)[C@@H]2C[C@H](C(=O)NCCCCCCN)[C@H](c3cccc(OCCO)c3)N2C1=O`, the composite z-score stood at 1.58 in experiment [1]; 2.15 in experiment [2]; 0.044 in experiment [3]; 0.973 in experiment [4]; 1.57 in [5]; 2.24 in experiment [6]. For the same compound, the composite z-score in experiment [7] is 1.42; in experiment [9] it was 0.88; in [10] it was -0.103; in [11], 1.53; in experiment [15], 3.25; in [17], 1.03. Further, the composite z-score is 0.612 in experiment [18], 0.395 in [19] and 0.54 in experiment [20]. Further, the z-score in experiment [8] is 0.0194 (inactive); in experiment [12], -0.968 (inactive); in [13] it was -4.9 (inactive); in [14] it was -0.883 (inactive); in [16], 0.26 (inactive).
